NOMO-1 viab = NOMO-1 AML cell viability reduction, primary screen, STK33 inhibitor project, CellTiter-Glo luminescence | NOMO-1 AML viability, 72 h | inhibition, % (concentration not given with the values) | actives 7.5% (n = 37,000); in the data active = inhibition above about 80%
MITF inhib = inhibitors of MITF, primary screen, MITF inhibitor project, cell-based, luminescence; actives 0.28% (n = 37,000); inhibition, % (concentration not given with the values); AID 2240, 2010; TRPM1 promoter luciferase, 24 h; in the data active = inhibition above about 85%;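 note: human melanocyte line stably carrying TRPM1 promoter luciferase reporter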
Shh pathway inh = Hedgehog pathway signaling inhibitors, primary screen, luminescence, Shh-LIGHT2 cells, Gli-luciferase | inhibition, % (test concentration not listed) | actives 2.1% (n = 22,000) | Shh-LIGHT2 Gli-luciferase reporter, 30 h | AID 2313, 2010;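 active = mean inhibition across valid replicates above about 65%, limit read from the data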;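 note: pathway switched on by Shh-conditioned medium diluted 1 in 25 in low serum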
Active calls of the source: *; ? = inconclusive; . = no result shown; ! = a repeat was not active. Hits are enriched below; roughly 8.1% of the tested compounds scored in any of these assays.

SMILES	NOMO-1 viab	MITF inhib	Shh pathway inh
C[C@@H]1CCCCO[C@@H](CN(C)CC2CCCCC2)[C@@H](C)CN([C@H](C)CO)C(=O)c2cc(NS(=O)(=O)c3ccc(Cl)cc3)ccc2O1	97*	13	-4
CCOC(=O)c1c(NC(=O)Cn2cnc3ccccc3c2=O)sc2c1CCCC2	26	-9	.
COC(=O)C1=C(C)NC(C)=C(C(=O)OCCCN2CCC(c3ccccc3)(c3ccccc3)CC2)C1c1cccc([N+](=O)[O-])c1 (stereo not given)	120*	110*	72*
COc1ccccc1NC(=O)C1CCCN(S(=O)(=O)c2cc(Cl)ccc2Cl)C1 (stereo not given)	11	13	.
CC1=CC(C)C2(COC(=O)Nc3ccccc3)COC(c3cccnc3)C1C2C (stereo not given)	105*	53	92*
COc1ccc(-c2oc3c(OC)c(OC)c(OC)c(O)c3c(=O)c2OC)cc1OC	107*	-21	24
COc1ccc(S(=O)(=O)N(C)C[C@@H]2Oc3ccc(NC(=O)Nc4ccc(C(F)(F)F)cc4)cc3CC(=O)N([C@H](C)CO)C[C@@H]2C)cc1	115*	31	46
C[C@@H]1CCCCO[C@@H](CN(C)S(=O)(=O)c2cccs2)[C@@H](C)CN([C@H](C)CO)C(=O)c2cc(NS(C)(=O)=O)ccc2O1	13	-2	67*
C[C@H](CO)N1C[C@H](C)[C@H](CN(C)Cc2ccc(C(=O)Nc3ccccc3N)cc2)Oc2c(NC(=O)NC3CCCCC3)cccc2C1=O	120*	14	.
O=C1c2ccccc2-[n+]2ccc3c([nH]c4ccccc43)c21	99*	108*	?
COc1cc2c(c(O)c1CO)C(=O)CCC2O (stereo not given)	3	-20	-14
Oc1ccc(-c2nc(-c3ccc(F)cc3)c(-c3ccncc3)[nH]2)cc1	50	-28	74*
C[C@@H]1CCCCO[C@@H](CN(C)S(=O)(=O)c2cccs2)[C@@H](C)CN([C@H](C)CO)C(=O)c2cc(NS(=O)(=O)c3cccs3)ccc2O1	26	-8	.
C[C@H]1CN([C@@H](C)CO)C(=O)c2cc(NC(=O)Nc3ccc(C(F)(F)F)cc3)ccc2O[C@@H]1CN(C)Cc1ccccc1	94*	8	.
C[C@@H]1CCCCO[C@@H](CN(C)Cc2ccccc2)[C@@H](C)CN([C@H](C)CO)C(=O)c2cc(NC(=O)Nc3ccc(F)cc3)ccc2O1	46	31	.
Cc1ccccc1-c1cc(C(=O)NCCCN2CCOCC2)c2cc(Cl)ccc2n1	-11	-4	.
O=C(O)C1CCCCC1C(=O)Nc1ccc(C(=O)N2CCCCC2)c(Cl)c1 (stereo not given)	-8	-3	.
C[C@H](CO)N1C[C@H](C)[C@@H](CN(C)Cc2ccc(C(=O)Nc3ccccc3N)cc2)Oc2c(NC(=O)c3ccncc3)cccc2C1=O	39	19	.
C[C@H]1CN([C@@H](C)CO)C(=O)c2cccc(NC(=O)Nc3ccc(F)cc3)c2O[C@@H]1CN(C)Cc1ccc(Cl)c(Cl)c1	109*	32	-7
Cc1nonc1OCCNc1ccc(C(F)(F)F)cc1[N+](=O)[O-]	4	-45	.
O=C1C[C@H](c2ccccc2)Oc2c(Cc3ccccc3O)c(O)cc(O)c21	18	92*	-25
O=c1c2ccccc2[nH]c(=S)n1CCCN1CCN(Cc2ccccc2)CC1	13	4	.
C[C@H](CO)N1C[C@H](C)[C@H](CN(C)Cc2ccc(Cl)c(Cl)c2)Oc2ccc(NC(=O)Nc3ccccc3)cc2CC1=O	116*	29	32
C[C@H](CO)N1C[C@H](C)[C@H](CN(C)S(=O)(=O)c2ccc(Cl)cc2)Oc2ccc(NC(=O)CCC(F)(F)F)cc2CC1=O	121*	19	-12
Cc1noc(C)c1S(=O)(=O)Nc1cccc2c1O[C@@H](CN(C)S(=O)(=O)c1ccc(Cl)cc1)[C@@H](C)CN([C@@H](C)CO)C2=O	29	4	106*
SMILES	NOMO-1 viab	MITF inhib	Shh pathway inh
C[C@H](CO)N1C[C@H](C)[C@H](CN(C)Cc2ccc(Cl)c(Cl)c2)Oc2ccc(NS(C)(=O)=O)cc2C1=O	17	-6	.
O=c1cc(-c2ccccc2)oc2ccccc12	41	-100	35
Cc1ccccc1NC(=O)c1ccc(OCC(=O)Nc2ccccc2C(F)(F)F)cc1	5	4	.
COc1ccc(NC(=O)C(=O)NCc2cccnc2)cc1OC	5	-21	.
C[C@H]1CN([C@@H](C)CO)C(=O)c2cccc(NC(=O)Nc3ccc4c(c3)OCO4)c2O[C@H]1CN(C)S(=O)(=O)c1ccc(Cl)cc1	92*	8	107*
CCn1c(SCC(=O)Nc2ccccc2C)nc2ccccc2c1=O	-7	0	.
COC(=O)c1cc(O)cc(O)c1C(=O)c1c(O)c(Cl)c(C)c(Cl)c1OC	7	-14	-41
O=c1[nH]c(=O)n(C2C[C@H](O)[C@@H](CO)O2)cc1C(F)(F)F (stereo not given in full)	108*	1	-17
NS(=O)(=O)c1ccc(N=Cc2c(O)[nH]c3ccccc23)cc1	26	-5	-16
COc1ccccc1CCNC(=O)c1ccoc1C	10	-49	.
Cc1ccc(S(=O)(=O)Nc2cccc3c2O[C@H](CN(C)Cc2ccc(Cl)c(Cl)c2)[C@H](C)CN([C@H](C)CO)C3=O)cc1	41	22	40
Cc1noc(C)c1S(=O)(=O)Nc1ccc2c(c1)CC(=O)N([C@H](C)CO)C[C@@H](C)[C@@H](CN(C)Cc1ccc(C(=O)Nc3ccccc3N)cc1)O2	100*	4	.
C[C@@H]1CN([C@@H](C)CO)C(=O)c2cccc(NC(=O)Nc3ccccc3)c2O[C@@H]1CN(C)Cc1ccc(Oc2ccccc2)cc1	62	-9	30
Cc1c(Cl)c(C)c(Cl)c(OCC(=O)Nc2ccccc2N2CCOCC2)c1Cl	18	8	.
COc1ccc(NC(=O)Nc2ccc3c(c2)C(=O)N([C@H](C)CO)C[C@H](C)[C@H](CN(C)Cc2ccc(-c4ccccc4)cc2)O3)cc1	29	9	.
O=C(OCCn1ncc2ccccc2c1=O)c1cccs1	34	-22	-51
CN(CC(=O)Nc1ccc(F)cc1F)S(=O)(=O)c1ccccc1	36	-49	.
CC(C)NC(=O)Nc1cccc2c1O[C@H](CN(C)Cc1ccc(Cl)c(Cl)c1)[C@@H](C)CN([C@@H](C)CO)C2=O	54	-12	23
CC(=O)O[C@@H]1CC2C(C)(C)CCC[C@]2(CO)C2=C1C(=O)C(C(C)C)C(=O)C2=O (stereo not given in full)	3	68	11
COc1ccc(NC(=O)Nc2ccc3c(c2)C(=O)N([C@H](C)CO)C[C@@H](C)[C@@H](CN(C)Cc2ccc(-c4ccccc4)cc2)O3)cc1	94*	-2	31
C[C@@H]1CN([C@@H](C)CO)C(=O)Cc2cc(NC(=O)Nc3ccc(C(F)(F)F)cc3)ccc2O[C@@H]1CN(C)Cc1ccc(C(=O)O)cc1	5	-12	-54
COC(=O)C1=CN(c2cccc(C(F)(F)F)c2)C=C(C(=O)OC)C1c1ccsc1	18	14	-5
CCn1c(NCCCO)nc2ccccc21	27	0	.
COc1ccc(NC(=O)Nc2ccc3c(c2)C(=O)N([C@@H](C)CO)C[C@H](C)[C@@H](CN(C)Cc2ccc(Oc4ccccc4)cc2)O3)cc1	33	-10	3
